For three compounds, inhibition results are on record in PubChem BioAssay AID652189 (Johns Hopkins Ion Channel Center, 2013).

The term inhibition denotes the change of the read-out against control, counted positive when it falls.

The structures appear in SMILES notation. Screen size: about 2,300 compounds; about 900 (39%) were called active.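 How the source made its calls: active means mean duplicate percent inhibition, scaled so buffer wells are 0 and the reference blocker 100, over three buffer SD above buffer mean; inactive means the rest.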 Not all results are given here.

The target of this assay is Anoctamin-1 (Mus musculus) (UniProt Q8BHY3). Description: blockers of mouse ANO1 channel, retest – cell-based, re-confirmation, confirmation (AID 652189). The conditions noted are these: HEK293 TMEM16A/YFP-H148Q, iodide quench fluorescence, at 10 µM, ionomycin added to raise cell calcium; hits give high values.
Chain of Anoctamin-1 (Mus musculus) (Q8BHY3 whole entry, looked up): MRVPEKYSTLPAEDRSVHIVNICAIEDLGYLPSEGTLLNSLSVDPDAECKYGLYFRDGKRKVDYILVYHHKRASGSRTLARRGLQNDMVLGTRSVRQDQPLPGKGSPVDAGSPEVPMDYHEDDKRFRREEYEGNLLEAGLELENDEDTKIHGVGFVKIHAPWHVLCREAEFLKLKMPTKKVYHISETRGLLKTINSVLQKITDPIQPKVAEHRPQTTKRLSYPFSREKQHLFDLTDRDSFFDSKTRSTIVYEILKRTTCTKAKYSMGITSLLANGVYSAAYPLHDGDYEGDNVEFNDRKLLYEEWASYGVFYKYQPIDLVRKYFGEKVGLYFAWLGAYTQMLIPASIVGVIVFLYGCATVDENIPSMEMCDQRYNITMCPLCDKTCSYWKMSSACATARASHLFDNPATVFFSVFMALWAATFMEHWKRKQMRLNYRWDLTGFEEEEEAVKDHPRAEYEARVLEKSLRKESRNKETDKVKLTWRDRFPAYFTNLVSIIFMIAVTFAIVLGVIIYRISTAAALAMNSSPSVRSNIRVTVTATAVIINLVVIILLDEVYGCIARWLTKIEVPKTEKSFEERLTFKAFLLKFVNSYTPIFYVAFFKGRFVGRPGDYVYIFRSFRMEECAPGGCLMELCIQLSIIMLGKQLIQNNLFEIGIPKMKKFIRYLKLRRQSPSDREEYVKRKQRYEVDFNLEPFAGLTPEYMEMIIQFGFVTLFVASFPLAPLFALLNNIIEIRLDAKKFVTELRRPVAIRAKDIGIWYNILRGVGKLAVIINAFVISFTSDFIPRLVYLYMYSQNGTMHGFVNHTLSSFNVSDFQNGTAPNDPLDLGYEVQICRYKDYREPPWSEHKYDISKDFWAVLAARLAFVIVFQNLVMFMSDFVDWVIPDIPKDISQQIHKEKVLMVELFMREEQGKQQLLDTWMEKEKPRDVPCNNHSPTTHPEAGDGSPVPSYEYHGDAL
As for `CCCCCn1c(=O)c(C(=O)NCc2ccccn2)c(O)c2ccccc21`, the inhibition was 23% (active).

Turning to `CCN(CC)C(=O)c1ccc(NC(=O)c2cc(-n3cnnc3)ccc2Cl)cc1`, the inhibition entry was “inactive”.

Take `CCOc1cccc(=NC2CCCCC2)c2c(C)[nH]c(C)c12`: the inhibition entry is “inactive”.
